Compounds without any hit were thinned out: in the full panel of roughly 83,000, 20% have a hit.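 Treatment: one concentration, 48 hours, 96-well format. Scoring: percent growth, with anything below 10 considered active.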 Unmarked numbers belong to inactive results. Activity calls are given as the source filed them.
How the values were obtained:
Assay in all cases: NCI-60 one-dose screen, 48 h (100 = growth as untreated, 0 = no growth, -100 = all killed)
NCI-H23 lung = details: 10 µM unless noted
NCI-H226 lung = details: 10 µM unless noted
HOP-62 NSCLC = details: 10 µM unless noted
NCI-H460 lung = details: 10 µM unless noted
HOP-92 NSCLC = details: 10 µM unless noted
NCI-H522 lung = details: 10 µM
786-0 renal = details: 10 µM unless noted
COLO 205 colon = details: 10 µM unless noted
K-562 leukemia = details: 10 µM unless noted
MALME-3M melanoma = details: 10 µM unless noted
MDA-MB-231 breast = details: 10 µM unless noted
SF-268 CNS = details: 10 µM unless noted
SF-295 CNS = details: 10 µM unless noted
SF-539 CNS = details: 10 µM unless noted
UACC-257 melanoma = details: 10 µM unless noted
M14 melanoma = details: 10 µM unless noted
A549/ATCC NSCLC = details: 10 µM unless noted
DU-145 prostate = details: 10 µM unless noted
RXF 393 renal = details: 10 µM unless noted
NCI-H322M lung = details: 10 µM unless noted

Compound	growth (NCI-H23 lung)	growth (NCI-H226 lung)	growth (HOP-62 NSCLC)	growth (NCI-H460 lung)	growth (HOP-92 NSCLC)	growth (NCI-H522 lung)	growth (786-0 renal)	growth (COLO 205 colon)	growth (K-562 leukemia)	growth (MALME-3M melanoma)	growth (MDA-MB-231 breast)	growth (SF-268 CNS)	growth (SF-295 CNS)	growth (SF-539 CNS)	growth (UACC-257 melanoma)	growth (M14 melanoma)	growth (A549/ATCC NSCLC)	growth (DU-145 prostate)	growth (RXF 393 renal)	growth (NCI-H322M lung) [%]
Cc1cc(Cl)ccc1Nc1nc(C(F)(F)F)ccc1C(=O)N/N=C/c1ccc(Cl)cc1	5.4% (active)	7.79% (active)	-61.2% (active)	-5.33% (active)	-24.1% (active)	-17.6% (active)	-45% (active)	-18.7% (active)	5.71% (active)	-0.888% (active)	-22.5% (active)	10.4%	-41.8% (active)	0.0279% (active)	16.6%	0.962% (active)	–	–	–	–
Cc1ccc(N/N=C(/C(=O)c2ccc(Cl)cc2)c2nc(C)cc(=O)[nH]2)cc1	111%	107%	94.2%	105%	91%	–	82.9%	116%	91.7%	126%	95.9%	107%	90%	85.3%	105%	82.7%	100%	102%	40.7%	–
CSc1nc(N)c2c(n1)N(C)C=NS2(=O)=O	105%	101%	123%	115%	79.1%	105%	108%	101%	116%	110%	108%	107%	105%	107%	114%	106%	–	122%	116%	–
CC(=O)Nc1c(Cl)cc2c(c1Cl)Cc1ccccc1-2	91.5%	90.7%	107%	104%	87.7%	–	108%	112%	104%	–	80.3%	111%	132%	105%	106%	107%	92.1%	108%	104%	–
CSc1nc(-c2ccc(O)cc2O)c2c(=O)[nH]c(Nc3ccc(S(=O)(=O)Nc4nc(C)cc(C)n4)cc3)nc2n1	105%	105%	–	111%	–	–	100%	112%	99.4%	79.8%	100%	101%	–	108%	124%	–	112%	95.1%	115%	108
COc1ccc(C(=O)COc2cccc(/C=C3\CSc4ccc(Cl)cc4C3=O)c2)cc1	87.1%	75.1%	95.8%	101%	–	61.7%	97.3%	123%	22.1%	–	76.2%	91%	95.9%	104%	89.3%	102%	–	–	–	–
CCN(Cc1cccc(S(=O)(=O)[O-])c1)c1ccc(C(=C2C=CC(=[N+](CC)Cc3cccc(S(=O)(=O)O)c3)C=C2)c2ccccc2S(=O)(=O)O)cc1	97.3%	93.8%	99.3%	107%	87.3%	99.4%	92.7%	107%	90.8%	118%	100%	94.6%	94.5%	97.4%	–	98.4%	–	107%	106%	–
O=C1C=CC(=O)N1c1ccccn1	102%	108%	113%	106%	104%	–	105%	112%	94.5%	124%	102%	99.1%	105%	99.8%	105%	105%	96.9%	111%	126%	–
Nc1ccc(Oc2c(F)c(F)c(Oc3ccc(N)cc3)c(F)c2F)cc1	96.5%	104%	101%	112%	80.5%	90.4%	106%	108%	93.3%	87.1%	109%	97.9%	103%	111%	9.12% (active)	99.1%	–	107%	–	–
[N-]=[N+]=NCc1cccc(/C(O)=C/C(=O)C(=O)O)c1	85.4%	86.1%	94.5%	104%	92.7%	–	97.3%	99.6%	110%	91.5%	88.4%	91.5%	143%	100%	100%	118%	93.6%	92.1%	24.6%	–
CCCCCCCCCCNCCSS(=O)(=O)O	86.2%	102%	100%	-62.7% (active)	93.3%	–	87.6%	116%	6.77% (active)	106%	76.3%	-35.9% (active)	–	99.3%	101%	34.3%	69.7%	73.3%	104%	–
Cc1sc2nc(NCCc3cccs3)[nH]c(=O)c2c1C	98.5%	83.2%	68.4%	95.7%	93.3%	–	81.6%	91%	82.5%	98.7%	92.5%	95.4%	82.8%	91.4%	72%	82.9%	58.7%	94.7%	78.9%	–
CCN1CCN(c2nc(NNC(=O)Cc3ccccc3)nc(N3CCN(C(c4ccccc4)c4ccccc4)CC3)n2)CC1	95.1%	95%	–	11.1%	82.9%	–	64.1%	-41.3% (active)	2.28% (active)	77%	82.7%	82%	68.3%	86.8%	-51.5% (active)	-68.2% (active)	46.6%	63.5%	66.6%	–
CCCCCc1c(C)[nH]c(/C=C2\N=C(c3ccc[nH]3)C=C2OCc2ccccc2)c1C	-67.3% [100 µM] (active)	-42.5% [100 µM] (active)	-91.9% [100 µM] (active)	-40.4% [100 µM] (active)	-77.6% [100 µM] (active)	–	-75.7% [100 µM] (active)	-84% [100 µM] (active)	-26.2% [100 µM] (active)	-86.9% [100 µM] (active)	-86.4% [100 µM] (active)	-70.9% [100 µM] (active)	–	-69.8% [100 µM] (active)	-87.7% [100 µM] (active)	-81.4% [100 µM] (active)	-70% [100 µM] (active)	-100% [100 µM] (active)	-48.8% [100 µM] (active)	–
Cc1ccccc1NC(=O)NC(CC(N)=O)c1ccc2c(c1)nc(-c1cccc(Oc3ccc(C(C)(C)C)cc3)c1)n2CCCN1CCCCC1C (configuration not stated)	64.7%	109%	25.8%	-30.7% (active)	13.5%	–	26.7%	-65.6% (active)	-44.6% (active)	-52.6% (active)	28.1%	46.7%	83.5%	13.1%	-71.3% (active)	-81.8% (active)	54.9%	68.2%	25.1%	–
N=C1c2nc3n(c2C(=O)c2nc4n(c21)CCCCC4)CCCCC3	97.3%	98.3%	122%	92.6%	126%	90.9%	120%	–	102%	103%	117%	108%	93.8%	105%	–	108%	–	113%	102%	–
COc1ccc(CNC(=O)c2c(C)n([O-])c3cc(F)c(F)cc3[n+]2=O)cc1	41.9%	99.6%	107%	97.2%	89.1%	77.9%	92.9%	131%	46.5%	111%	76.3%	88.7%	57.1%	96.9%	98%	90.5%	–	–	–	–

Reference: PubChem BioAssay (NCI)
